One sequence from publication PMC7862700, “An all-to-all approach to the identification of sequence-specific readers for epigenetic DNA modifications on cytosine” can be followed below.

Holding throughout (assay): DAPPL (digital affinity profiling via proximity ligation, sequencing); 10 mM Tris-HCl pH 7.5, 50 mM NaCl, 1 mM DTT, 4% glycerol, room temperature, 30 min; GST-TFs on glutathione beads, 16-mer random dsDNA library, 0.1% formaldehyde crosslink after washing; high values mean tight binding
The target in assay [1] is T1, FEV (Homo sapiens, UniProt Q99581 1-238).
T1 sequence: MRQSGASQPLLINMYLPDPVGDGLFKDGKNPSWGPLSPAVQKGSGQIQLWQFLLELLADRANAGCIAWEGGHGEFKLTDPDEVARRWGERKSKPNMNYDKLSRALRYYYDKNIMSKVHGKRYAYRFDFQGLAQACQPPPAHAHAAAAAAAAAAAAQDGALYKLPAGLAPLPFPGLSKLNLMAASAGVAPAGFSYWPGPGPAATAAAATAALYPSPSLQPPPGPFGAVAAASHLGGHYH
The settings on record: protein: recombinant; tags: N-terminal GST; dsDNA, one strand shown. In outline:
(§1)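 Binding signal is defined as a hexamer's read frequency for one factor over its frequency for the tag-only sample. To obtain reads, GST-fused human transcription factors were expressed in yeast, captured on glutathione beads, barcoded with DNA and pooled with that sample. Pools met 200 nmole of a 16-mer random double-stranded DNA library in Tris/NaCl/DTT/glycerol buffer for 30 min at room temperature before washing, 0.1% formaldehyde crosslinking, proximity ligation (BsaI/T4 ligase, 1 h, 37 °C), PCR and Illumina NextSeq500 sequencing.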

Assay [2] addresses ETV5 (Homo sapiens, UniProt P41161 1-510). The settings on record: protein: recombinant; tags: N-terminal GST; dsDNA, one strand shown. In outline:
as §1

For assay [3], the target named is HSF1 (Homo sapiens, UniProt Q00613 1-529). The settings on record: protein: recombinant; tags: N-terminal GST; chain copies: 3; dsDNA, one strand shown. Summed up:
as §1

In assay [4] the target is T2, SPIC (Homo sapiens, UniProt Q8N5J4 1-248).
T2 sequence: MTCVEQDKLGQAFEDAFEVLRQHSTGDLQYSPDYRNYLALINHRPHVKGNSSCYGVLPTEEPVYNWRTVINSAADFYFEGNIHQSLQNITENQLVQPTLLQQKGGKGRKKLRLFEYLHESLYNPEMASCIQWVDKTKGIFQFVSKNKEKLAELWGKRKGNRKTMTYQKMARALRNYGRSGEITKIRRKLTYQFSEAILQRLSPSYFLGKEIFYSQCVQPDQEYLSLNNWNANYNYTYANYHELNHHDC
The settings on record: protein: recombinant; tags: N-terminal GST; dsDNA, one strand shown. In outline: as §1

The target in assay [5] is ELF4 (Homo sapiens, UniProt Q99607 1-663). The settings on record: protein: recombinant; tags: N-terminal GST; dsDNA, one strand shown. Summed up: as §1
Sequence of ELF4 (Q99607 whole entry): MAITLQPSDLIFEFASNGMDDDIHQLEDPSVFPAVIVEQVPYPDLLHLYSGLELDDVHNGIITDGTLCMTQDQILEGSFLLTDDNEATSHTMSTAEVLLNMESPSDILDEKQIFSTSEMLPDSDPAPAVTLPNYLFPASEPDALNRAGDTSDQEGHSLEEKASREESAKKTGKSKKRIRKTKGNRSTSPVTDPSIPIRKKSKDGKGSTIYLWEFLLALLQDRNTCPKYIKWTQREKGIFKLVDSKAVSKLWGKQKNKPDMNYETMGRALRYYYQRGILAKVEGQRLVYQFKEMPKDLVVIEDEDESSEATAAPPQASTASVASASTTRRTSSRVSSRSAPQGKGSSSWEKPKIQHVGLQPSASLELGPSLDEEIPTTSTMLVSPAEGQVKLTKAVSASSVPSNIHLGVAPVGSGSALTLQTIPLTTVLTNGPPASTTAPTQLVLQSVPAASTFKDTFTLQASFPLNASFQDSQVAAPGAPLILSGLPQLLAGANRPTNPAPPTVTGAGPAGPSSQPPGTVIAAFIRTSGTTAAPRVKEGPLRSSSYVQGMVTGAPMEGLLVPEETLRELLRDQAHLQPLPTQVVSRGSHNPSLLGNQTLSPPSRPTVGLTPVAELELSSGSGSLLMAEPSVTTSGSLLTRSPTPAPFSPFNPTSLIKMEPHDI
Assay [6] has as its target T3, ELK4 (Homo sapiens, UniProt P28324-2 1-405).
T3 sequence: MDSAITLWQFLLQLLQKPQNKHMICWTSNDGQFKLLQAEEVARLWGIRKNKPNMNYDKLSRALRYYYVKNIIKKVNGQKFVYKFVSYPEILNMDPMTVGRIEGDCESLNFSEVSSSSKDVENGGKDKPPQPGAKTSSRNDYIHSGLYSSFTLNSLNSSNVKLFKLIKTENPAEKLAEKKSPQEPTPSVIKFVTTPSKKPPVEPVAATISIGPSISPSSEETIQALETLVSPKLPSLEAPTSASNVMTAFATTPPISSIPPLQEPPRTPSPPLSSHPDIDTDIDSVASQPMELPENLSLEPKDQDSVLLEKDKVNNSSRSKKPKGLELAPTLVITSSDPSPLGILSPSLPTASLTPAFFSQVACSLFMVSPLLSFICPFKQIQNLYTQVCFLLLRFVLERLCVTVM
The settings on record: protein: recombinant; tags: N-terminal GST; dsDNA, one strand shown. Summed up:
as §1

The target of assay [7] is T4, ETV2 (Homo sapiens, UniProt O00321 1-342).
T4 sequence: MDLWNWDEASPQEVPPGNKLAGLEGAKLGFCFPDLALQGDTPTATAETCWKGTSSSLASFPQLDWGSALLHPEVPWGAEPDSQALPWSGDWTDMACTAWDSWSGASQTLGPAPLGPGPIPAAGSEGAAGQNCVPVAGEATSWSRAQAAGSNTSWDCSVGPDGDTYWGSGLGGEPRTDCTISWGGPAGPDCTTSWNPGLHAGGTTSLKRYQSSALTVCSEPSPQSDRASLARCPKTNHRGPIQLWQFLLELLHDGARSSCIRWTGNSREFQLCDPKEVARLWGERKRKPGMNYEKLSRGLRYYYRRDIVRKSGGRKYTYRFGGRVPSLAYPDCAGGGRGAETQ
The conditions noted are these: protein: recombinant; tags: N-terminal GST; dsDNA, one strand shown. Summed up:
as §1

Assay [8] concerns the target T5, ELF3 (Homo sapiens, UniProt P78545 1-371).
T5 sequence: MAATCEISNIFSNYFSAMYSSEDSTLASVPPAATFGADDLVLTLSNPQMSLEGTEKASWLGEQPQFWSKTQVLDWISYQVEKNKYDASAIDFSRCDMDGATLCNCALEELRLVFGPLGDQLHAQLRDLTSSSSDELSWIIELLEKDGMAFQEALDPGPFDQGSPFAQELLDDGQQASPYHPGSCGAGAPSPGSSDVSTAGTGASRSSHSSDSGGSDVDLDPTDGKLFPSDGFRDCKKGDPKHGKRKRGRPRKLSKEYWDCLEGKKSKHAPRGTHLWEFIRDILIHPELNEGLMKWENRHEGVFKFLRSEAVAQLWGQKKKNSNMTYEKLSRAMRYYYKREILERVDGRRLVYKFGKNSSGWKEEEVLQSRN
The settings on record: protein: recombinant; tags: N-terminal GST; dsDNA, one strand shown. In outline: as §1

The target in assay [9] is CRX (Homo sapiens, UniProt O43186 1-299). The settings on record: protein: recombinant; tags: N-terminal GST; dsDNA, one strand shown. Summed up: as §1
Sequence of CRX (O43186 whole entry): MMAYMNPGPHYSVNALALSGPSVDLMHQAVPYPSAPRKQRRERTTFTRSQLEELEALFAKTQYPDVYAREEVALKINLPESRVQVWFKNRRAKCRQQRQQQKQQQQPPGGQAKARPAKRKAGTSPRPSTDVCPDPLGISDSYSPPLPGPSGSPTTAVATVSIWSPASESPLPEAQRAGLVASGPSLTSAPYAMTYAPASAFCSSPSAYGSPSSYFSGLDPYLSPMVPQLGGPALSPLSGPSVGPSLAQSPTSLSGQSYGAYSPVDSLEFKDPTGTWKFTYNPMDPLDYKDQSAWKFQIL
Assay [10] concerns the target ETV1 (Homo sapiens, UniProt P50549 1-477). The conditions noted are these: protein: recombinant; tags: N-terminal GST; dsDNA, one strand shown. Summed up:
as §1

The target in assay [11] is T6, ERF (Homo sapiens, UniProt P50548 1-548).
T6 sequence: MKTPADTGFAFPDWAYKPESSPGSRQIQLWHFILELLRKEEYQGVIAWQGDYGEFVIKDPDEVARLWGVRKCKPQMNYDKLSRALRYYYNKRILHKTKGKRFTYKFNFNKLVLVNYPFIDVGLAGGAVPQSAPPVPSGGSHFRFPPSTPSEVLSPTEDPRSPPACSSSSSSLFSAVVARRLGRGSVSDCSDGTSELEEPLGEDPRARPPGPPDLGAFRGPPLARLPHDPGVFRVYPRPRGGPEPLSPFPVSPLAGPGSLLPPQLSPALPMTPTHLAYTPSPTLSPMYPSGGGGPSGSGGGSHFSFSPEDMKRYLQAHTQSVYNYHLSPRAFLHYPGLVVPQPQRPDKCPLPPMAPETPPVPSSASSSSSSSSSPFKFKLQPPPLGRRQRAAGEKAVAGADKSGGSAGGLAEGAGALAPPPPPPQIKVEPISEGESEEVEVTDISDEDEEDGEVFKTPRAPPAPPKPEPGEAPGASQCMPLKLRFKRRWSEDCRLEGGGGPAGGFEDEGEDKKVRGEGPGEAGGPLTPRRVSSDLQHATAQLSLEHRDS
The conditions noted are these: protein: recombinant; tags: N-terminal GST; dsDNA, one strand shown. Summed up: as §1

The target in assay [12] is T7, ETV3L (Homo sapiens, UniProt Q6ZN32 1-361).
T7 sequence: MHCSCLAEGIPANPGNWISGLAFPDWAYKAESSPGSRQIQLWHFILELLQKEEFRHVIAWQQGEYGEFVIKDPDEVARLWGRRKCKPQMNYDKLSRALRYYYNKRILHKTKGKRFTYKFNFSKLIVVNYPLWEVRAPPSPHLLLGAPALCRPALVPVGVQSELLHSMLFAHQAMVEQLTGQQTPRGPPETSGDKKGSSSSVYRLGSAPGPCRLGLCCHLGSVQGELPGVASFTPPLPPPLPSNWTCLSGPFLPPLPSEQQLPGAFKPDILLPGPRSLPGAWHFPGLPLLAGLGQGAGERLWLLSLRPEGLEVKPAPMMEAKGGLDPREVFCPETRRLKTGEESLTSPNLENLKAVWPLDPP
The conditions noted are these: protein: recombinant; tags: N-terminal GST; dsDNA, one strand shown. Summed up: as §1

Assay [13] deals with T8, ETS2 (Homo sapiens, UniProt P15036 1-469).
T8 sequence: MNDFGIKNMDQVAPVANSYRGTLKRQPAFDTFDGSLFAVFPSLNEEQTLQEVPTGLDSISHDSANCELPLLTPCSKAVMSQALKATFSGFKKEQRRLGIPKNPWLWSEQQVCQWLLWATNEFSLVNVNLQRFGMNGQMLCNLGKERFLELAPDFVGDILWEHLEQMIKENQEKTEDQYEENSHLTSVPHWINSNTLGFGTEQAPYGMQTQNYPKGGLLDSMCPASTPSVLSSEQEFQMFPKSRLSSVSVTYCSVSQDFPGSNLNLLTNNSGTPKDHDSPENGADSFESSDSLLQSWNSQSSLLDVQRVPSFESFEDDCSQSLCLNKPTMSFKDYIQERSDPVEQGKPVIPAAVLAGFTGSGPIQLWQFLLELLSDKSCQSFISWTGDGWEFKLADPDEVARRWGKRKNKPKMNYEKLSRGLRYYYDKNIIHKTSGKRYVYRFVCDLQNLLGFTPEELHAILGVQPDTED
The settings on record: protein: recombinant; tags: N-terminal GST; dsDNA, one strand shown. In outline: as §1

Assay [14] concerns the target T9, SPDEF (Homo sapiens, UniProt O95238 1-335).
T9 sequence: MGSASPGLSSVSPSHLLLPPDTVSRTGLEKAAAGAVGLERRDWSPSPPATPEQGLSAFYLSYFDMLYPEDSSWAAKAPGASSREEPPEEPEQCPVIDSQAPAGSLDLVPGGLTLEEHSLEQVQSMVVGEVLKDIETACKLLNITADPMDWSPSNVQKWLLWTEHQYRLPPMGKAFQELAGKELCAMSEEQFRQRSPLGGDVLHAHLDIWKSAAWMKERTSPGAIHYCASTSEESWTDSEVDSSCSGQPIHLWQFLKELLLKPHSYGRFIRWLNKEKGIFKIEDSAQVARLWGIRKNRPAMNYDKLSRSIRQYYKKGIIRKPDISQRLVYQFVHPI
The settings on record: protein: recombinant; tags: N-terminal GST; dsDNA, one strand shown. Summed up: as §1

Assay [15] addresses T10, ETV7 (Homo sapiens, UniProt Q9Y603 1-341).
T10 sequence: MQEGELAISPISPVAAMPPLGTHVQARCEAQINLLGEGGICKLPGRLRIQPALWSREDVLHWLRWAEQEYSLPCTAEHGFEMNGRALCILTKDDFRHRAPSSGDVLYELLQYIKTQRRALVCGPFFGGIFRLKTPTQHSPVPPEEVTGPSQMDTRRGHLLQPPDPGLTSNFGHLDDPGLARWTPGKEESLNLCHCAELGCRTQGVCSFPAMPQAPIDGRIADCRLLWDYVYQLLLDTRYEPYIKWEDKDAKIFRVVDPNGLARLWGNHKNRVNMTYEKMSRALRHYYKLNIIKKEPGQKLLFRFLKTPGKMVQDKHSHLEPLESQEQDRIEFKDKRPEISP
The settings on record: protein: recombinant; tags: N-terminal GST; dsDNA, one strand shown. In outline:
as §1

Assay [16] addresses T11, ELF5 (Homo sapiens, UniProt Q9UKW6-2 1-255).
T11 sequence: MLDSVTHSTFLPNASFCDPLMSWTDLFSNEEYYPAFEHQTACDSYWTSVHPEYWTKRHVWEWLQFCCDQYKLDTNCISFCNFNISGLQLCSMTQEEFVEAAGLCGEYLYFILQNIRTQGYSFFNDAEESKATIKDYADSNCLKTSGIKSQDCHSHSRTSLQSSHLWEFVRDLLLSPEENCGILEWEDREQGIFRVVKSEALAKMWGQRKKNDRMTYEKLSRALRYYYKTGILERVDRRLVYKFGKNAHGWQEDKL
The settings on record: protein: recombinant; tags: N-terminal GST; dsDNA, one strand shown. In outline: as §1

For assay [17], the target named is T12, ETV3 (Homo sapiens, UniProt P41162-2 1-143).
T12 sequence: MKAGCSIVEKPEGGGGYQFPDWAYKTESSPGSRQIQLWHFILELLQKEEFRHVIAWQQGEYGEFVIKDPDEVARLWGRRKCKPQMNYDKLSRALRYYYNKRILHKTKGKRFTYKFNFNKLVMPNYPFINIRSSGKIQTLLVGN
The settings on record: protein: recombinant; tags: N-terminal GST; dsDNA, one strand shown. Summed up:
as §1

The target in assay [18] is ETV6 (Homo sapiens, UniProt P41212 1-452). The conditions noted are these: protein: recombinant; tags: N-terminal GST; dsDNA, one strand shown. Summed up:
as §1

Sequence of HSF1 (Q00613 whole entry): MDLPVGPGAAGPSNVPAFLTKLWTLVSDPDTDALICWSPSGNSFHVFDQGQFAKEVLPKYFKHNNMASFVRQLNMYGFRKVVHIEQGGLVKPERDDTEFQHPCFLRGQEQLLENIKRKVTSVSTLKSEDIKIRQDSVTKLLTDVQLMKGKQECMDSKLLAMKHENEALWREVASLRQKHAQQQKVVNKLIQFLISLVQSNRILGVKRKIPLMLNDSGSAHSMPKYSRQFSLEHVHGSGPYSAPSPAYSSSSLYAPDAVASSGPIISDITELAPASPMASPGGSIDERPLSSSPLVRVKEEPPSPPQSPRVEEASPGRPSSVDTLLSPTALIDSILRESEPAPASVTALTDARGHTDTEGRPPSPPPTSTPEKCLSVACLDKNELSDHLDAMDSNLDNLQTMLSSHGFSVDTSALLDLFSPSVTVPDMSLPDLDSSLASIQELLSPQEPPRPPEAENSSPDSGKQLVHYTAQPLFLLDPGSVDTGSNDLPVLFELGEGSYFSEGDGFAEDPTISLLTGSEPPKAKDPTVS
Sequence of ETV5 (P41161 whole entry): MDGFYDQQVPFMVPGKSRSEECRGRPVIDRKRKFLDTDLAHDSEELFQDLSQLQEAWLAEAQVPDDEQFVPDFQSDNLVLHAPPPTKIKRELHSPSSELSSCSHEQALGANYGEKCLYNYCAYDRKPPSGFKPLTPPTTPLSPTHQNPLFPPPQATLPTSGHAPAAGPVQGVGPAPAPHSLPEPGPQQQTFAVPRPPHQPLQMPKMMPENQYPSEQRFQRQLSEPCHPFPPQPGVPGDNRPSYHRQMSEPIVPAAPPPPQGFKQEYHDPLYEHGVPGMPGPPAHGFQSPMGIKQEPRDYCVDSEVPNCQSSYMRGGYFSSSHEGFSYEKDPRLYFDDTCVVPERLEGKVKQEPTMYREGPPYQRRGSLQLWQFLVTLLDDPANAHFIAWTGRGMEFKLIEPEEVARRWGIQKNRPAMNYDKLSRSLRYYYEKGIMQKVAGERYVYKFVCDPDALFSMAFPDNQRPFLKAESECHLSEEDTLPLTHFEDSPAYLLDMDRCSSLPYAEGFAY
Sequence of ETV6 (P41212 whole entry): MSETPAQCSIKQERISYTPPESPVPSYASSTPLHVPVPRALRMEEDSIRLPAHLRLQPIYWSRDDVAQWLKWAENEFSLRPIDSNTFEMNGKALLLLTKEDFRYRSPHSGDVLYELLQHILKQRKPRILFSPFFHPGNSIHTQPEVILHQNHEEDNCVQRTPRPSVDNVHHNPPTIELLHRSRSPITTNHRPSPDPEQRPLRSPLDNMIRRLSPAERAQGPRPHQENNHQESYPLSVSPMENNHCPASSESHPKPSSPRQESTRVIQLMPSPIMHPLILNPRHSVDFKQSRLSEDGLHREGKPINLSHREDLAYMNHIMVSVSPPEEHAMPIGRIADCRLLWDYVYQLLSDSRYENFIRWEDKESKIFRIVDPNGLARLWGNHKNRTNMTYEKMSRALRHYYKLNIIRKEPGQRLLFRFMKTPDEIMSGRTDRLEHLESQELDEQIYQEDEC
Sequence of ETV1 (P50549 whole entry): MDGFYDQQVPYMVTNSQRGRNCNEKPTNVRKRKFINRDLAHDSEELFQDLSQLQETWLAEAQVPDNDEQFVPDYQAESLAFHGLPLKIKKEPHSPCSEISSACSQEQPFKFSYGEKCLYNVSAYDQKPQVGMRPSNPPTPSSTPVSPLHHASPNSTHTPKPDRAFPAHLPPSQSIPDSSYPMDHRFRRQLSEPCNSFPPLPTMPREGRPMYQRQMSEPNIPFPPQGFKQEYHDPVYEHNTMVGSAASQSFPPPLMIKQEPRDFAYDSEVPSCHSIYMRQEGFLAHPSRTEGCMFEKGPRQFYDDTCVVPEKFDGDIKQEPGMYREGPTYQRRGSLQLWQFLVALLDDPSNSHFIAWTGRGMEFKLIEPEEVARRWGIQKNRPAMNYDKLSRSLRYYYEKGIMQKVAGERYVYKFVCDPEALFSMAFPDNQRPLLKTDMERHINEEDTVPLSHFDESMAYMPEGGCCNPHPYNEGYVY

For GCTCAC, the binding signal in assay [1] was 1.54 fold enrichment (6-mer frequency, TF over GST control); in assay [2] it was 1.47 fold enrichment (6-mer frequency, TF over GST control); in assay [3], 1.22 fold enrichment (6-mer frequency, TF over GST control); in assay [4], 1.32 fold enrichment (6-mer frequency, TF over GST control); in assay [5], 1.53 fold enrichment (6-mer frequency, TF over GST control); in assay [6] it was 1.53 fold enrichment (6-mer frequency, TF over GST control). Further, the binding signal in assay [7] is 1.63 fold enrichment (6-mer frequency, TF over GST control); in assay [8], 1.49 fold enrichment (6-mer frequency, TF over GST control); in assay [9], 1.37 fold enrichment (6-mer frequency, TF over GST control); in assay [10], 1.37 fold enrichment (6-mer frequency, TF over GST control); in [11], 1.58 fold enrichment (6-mer frequency, TF over GST control); in assay [12] it was 1.57 fold enrichment (6-mer frequency, TF over GST control). Further, the binding signal is 1.43 fold enrichment (6-mer frequency, TF over GST control) in assay [13]; 1.42 fold enrichment (6-mer frequency, TF over GST control) in assay [14]; 1.4 fold enrichment (6-mer frequency, TF over GST control) in assay [15]; 1.49 fold enrichment (6-mer frequency, TF over GST control) in assay [16]; 1.47 fold enrichment (6-mer frequency, TF over GST control) in assay [17]; 1.45 fold enrichment (6-mer frequency, TF over GST control) in assay [18].
